Compound activity (PubChem)
D1 potentiator: human D1 dopamine receptor positive modulation. P21728. HEK293 TREx D1 cells, calcium flux, dopamine EC20 potentiation. potentiation, % at 10 µM. 360,000 tested, 0.036% active. AID 504651; in the data active = potentiation above about 30%; also: 0% is about no effect
Target sequence (P21728 whole entry, looked up): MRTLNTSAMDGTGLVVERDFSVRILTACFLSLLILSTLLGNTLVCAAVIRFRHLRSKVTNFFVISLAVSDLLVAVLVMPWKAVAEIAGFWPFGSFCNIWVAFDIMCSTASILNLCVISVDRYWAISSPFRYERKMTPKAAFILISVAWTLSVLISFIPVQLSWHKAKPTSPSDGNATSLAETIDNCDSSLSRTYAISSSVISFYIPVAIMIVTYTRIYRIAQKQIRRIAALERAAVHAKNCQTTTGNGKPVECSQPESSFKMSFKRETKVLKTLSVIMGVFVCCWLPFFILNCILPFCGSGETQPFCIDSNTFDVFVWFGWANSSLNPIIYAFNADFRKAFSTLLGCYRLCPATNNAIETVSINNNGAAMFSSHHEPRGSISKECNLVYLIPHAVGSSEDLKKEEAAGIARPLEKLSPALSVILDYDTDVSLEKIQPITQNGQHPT
D1 agonist: activates the human D1 dopamine receptor. P21728. HEK293 T-REx D1 cells, calcium flux, agonist mode. activation, % at 2 µM. 360,000 tested, 1% active; in the data active = activation above about 30%; also: 0% is about no effect
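Agonism was scored from calcium flux recorded over 180 s (1 read/s) after pintool compound addition, following a 10-cycle baseline. Cells were inducible force-coupled HEK293 TREx D1, plated overnight at 30 C and loaded with no-wash calcium dye.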
DRD3 agonist: agonists of human D3 dopamine receptor | P35462 | 410,000 tested, 0.58% active | D3R DiscoveRx beta-arrestin cells, luminescence, 90 min | AID 652048 | max activation, %; in the data active = max activation above about 30%; also: 0% is about no effect
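Agonist mode: compounds and dopamine controls were applied to plated cells for 90 min at 37 degrees C after an overnight attachment at 1500 cells/well. Luminescent read-out followed 30 - 60 minutes at room temperature with DiscoveRx detection reagent.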
DRD3 antagonist: D3 dopamine receptor (human) antagonism; P35462; D3R cells, DiscoveRx beta-arrestin luminescence, antagonist mode; hits give low values; max response, negative = inhibition, %; 360,000 tested, 2.5% active; AID 652054; in the data active = max response below about -50%; inconclusive = no clear call, values can overlap the other calls; also: % is scaled to controls: 0 for no effect and ±100 for the full control effect
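Cells plated overnight at 1500 cells/well, then exposed to library compounds with dopamine controls for 90 minutes at 37 degrees C. DiscoveRx reagent added for 30–60 minutes at room temperature; luminescence read, quantitative HTS format.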
D1 antagonist: antagonists of human D1 dopamine receptor. HEK293 TREx D1 cells, calcium flux, dopamine EC80; hits give low values. activity change, negative = inhibition, % at 10 µM. 360,000 tested, 3.2% active. AID 504652; in the data active = activity change below about -30%; also: % is scaled to controls: 0 for no effect and ±100 for the full control effect
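Calcium flux readout: force-coupled, inducible Hek293 Trex D1 line, cells induced overnight at 30 C with tetracycline, dye-loaded 30–90 min at RT. Antagonism scored against EC80 dopamine challenge given 180 s after compound.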
Starred values were filed as active, the others as inactive; ? = inconclusive; . = no result given. A selection: hits, their analogues and other compounds. The true share with any hit is near 6%.

SMILES	D1 potentiator	D1 agonist	DRD3 agonist	DRD3 antagonist	D1 antagonist
Cc1cc(OCC(=O)NC2CCCCC2)ccc1Cl	-7	-1	-24	-15	-1
CC(C)(C)c1ccc(OCCC(=O)OCC(=O)NC(=O)NC2CCCC2)cc1	1	4	6	16	9
OCCCc1nc2n(n1)C(c1cccs1)C=C(c1ccc(Br)cc1)N2 (centres undefined)	4	40*	.	.	4
CCOC(=O)c1ccn(-c2nc(-c3cccc(OC)c3)cc(C(F)(F)F)n2)n1	0	-1	-1	.	-5
O=C(COc1ccc(Cl)cc1Cl)N/N=C/CCc1ccccc1	-7	6	-2	-55*	27
COc1cccc2c1Oc1ncccc1N(C(=O)Nc1cccc(Cl)c1)C2	2	11	-5	.	2
COc1cc(Nc2nc3ccccc3c3nnc(C)n23)cc(OC)c1	-1	3	10	.	-9
O=S1(=O)CC(N2CCCCC2)CN1Cc1cn(Cc2ccc(F)cc2)nn1 (centres undefined)	.	.	0	6	.
CCOC(=O)c1cc(NC(=O)c2ccc(F)cc2)c(=O)n2c1oc1ccc(Cl)cc12	-5	5	1	.	-8
O=C(C[C@H]1C/C=C\CC[C@@H](Cc2ccc(F)cc2)C(=O)OC[C@H]2CCCN2C1=O)N[C@H](CO)Cc1ccccc1	.	.	32*	-8	.
Cc1cc(C)c(Cn2c(=O)n(CCCCCC(=O)NCc3ccc4c(c3)OCO4)c(=O)c3sccc32)c(C)c1	2	-2	3	.	-2
COc1ccc(N2CCN(CCCNC(=O)C3COc4ccc(OC)cc4C3)CC2)cc1 (centres undefined)	-2	7	7	.	-16
COCCn1c(Cc2ccccc2)nnc1SC(C)C(=O)NC1CC1 (centres undefined)	-2	1	13	6	-43*
Cc1ccc(CNC(=O)c2oc3ccc(S(=O)(=O)N4CCC(C)CC4)cc3c2C)cc1	-1	2	1	.	-19
O=S(=O)(c1ccccc1)N1CCN(Cc2c(O)ccc3ccccc23)CC1	.	.	6	4	.
CN1C2CCC1CC(NC(=O)c1ccc(Cl)cc1)C2 (centres undefined)	3	30	11	4	-32*
O=C(/C=C/c1ccc(F)cc1)Nc1nc2ccccc2[nH]1	-1	5	.	.	-31*
O=C(NCCC(=O)N1CCN(c2ncccn2)CC1)c1ccccc1	-1	1	2	26	-33*
O=C(N=c1ccn(-c2nc3ccccc3nc2NS(=O)(=O)c2ccc(Cl)cc2)cc1)c1cccs1	-2	3	-14	-10	6
Cc1ccc(C(CC(=O)NCC2(c3ccccc3)CCCC2)c2ccccc2)c(O)c1 (centres undefined)	-6	2	4	.	4
Cn1c(-c2ccccc2)cc2onc(-c3ccccc3)c2c1=O	-6	13	0	-69*	5
COc1ccc(Br)cc1C=NNS(=O)(=O)c1ccc(C)cc1	.	.	-7	?	.
CC(C)N1CCc2c(sc(NC(=O)c3cc4cc([N+](=O)[O-])ccc4s3)c2C(N)=O)C1	-1	35*	-2	?	-14
O=C(CCC(=O)N1CC2CCCN2c2ccccc21)NCc1ccccc1F (centres undefined)	0	7	-24	.	-2
CCCn1c(Cc2ccccc2)nnc1SC(C)C(=O)NC1CC1 (centres undefined)	-4	2	3	15	8
SMILES	D1 potentiator	D1 agonist	DRD3 agonist	DRD3 antagonist	D1 antagonist
CCCCCCN1C=CC=C/C1=C\C=C(C#N)C#N	7	64*	9	-10	-7
Cc1ccccc1OCCN1C(=O)c2ccccc2C1=O	0	-2	-1	-6	-8
Cn1c(=O)oc2cc(S(=O)(=O)N3CCCC(C(=O)N4CCc5ccccc5C4)C3)ccc21 (centres undefined)	.	12	-6	?	-38*
CCN(CC)CCCNC(=O)c1cc(-c2ccc(Cl)c(Cl)c2)on1	-5	17	-29	-9	-8
COc1ccc(NC(=O)c2ccc3c(c2)CCN3S(C)(=O)=O)cc1	.	.	5	-2	.
COc1ccc(OC)c(S(=O)(=O)NC2CCN(Cc3ccccc3)CC2)c1	8	3	-15	-15	-2
CN1CCN(c2nc3cc(C(F)(F)F)ccc3n3cccc23)CC1	.	.	-72	-52*	.
Cc1ccn(C(=O)c2cc3c(C)nn(-c4ccccc4)c3s2)n1	7	3	1	-52*	15
O=C(NC1CCCCC1)C(CCc1ccccc1)N1CCOCC1 (centres undefined)	.	.	1	1	.
CSc1ccc(/C=C/c2ccc3cccc(O)c3n2)cc1	3	5	-25	-58*	11
COc1ccc(C(=O)Nc2cc(-c3nc4ccccc4s3)ccc2OC)cc1	-2	2	-25	.	-4
O=S(=O)(NCc1ccc(Cl)cc1)c1cccc2cccnc12	-2	1	-3	-18	1
CCOC(=O)C1CN(S(=O)(=O)c2ccc(C)cc2)c2ccccc2O1 (centres undefined)	-6	6	5	0	-45*
CCc1c(C)nc(SCc2nc(-c3ccccc3C)no2)[nH]c1=O	-4	12	4	.	-12
O=C(CCN1CCC(c2ccc(Cl)s2)=N1)c1ccc(Cl)s1	-3	40*	5	-3	7
Cc1scc(C(=O)Nn2cnnc2)c1-c1ccccc1	2	2	-13	-55*	-4
Cc1cc2c(cc3c(SCc4ccc(Cl)cc4)nnc(C)n32)o1	3	-1	8	.	-7
CCOc1ccc(N(C)S(=O)(=O)c2ccc(C)c(C(=O)NCCc3ccc(OC)cc3)c2)cc1	-5	0	0	7	-21
Cc1ccc(C)c(N(C(=O)c2nsc(Cl)c2Cl)C(C(=O)NC2CCCC2)c2ccc(O)cc2)c1 (centres undefined)	-5	5	-15	-62*	-14
O=S(=O)(c1ccc(SCc2ccccc2F)nc1)N1CCCC1	.	13	-6	-1	-34*
Cc1ccc(-c2cn3c(n2)sc2cc(C(=O)NC4CCCCC4)ccc23)cc1	-5	2	-3	.	4
CC1CCN(CC(C)OC(=O)c2ccc3c(c2)OCCO3)CC1 (centres undefined)	-1	4	-14	-75*	7
COc1ccc2nc(NC(=O)c3nc(S(=O)(=O)Cc4ccccc4)ncc3Cl)sc2c1	1	2	-16	.	-26
